Data on 56 sequences can be found in the supplement of paper PMC11417369.

± gives the standard deviation of the averaged measurements. Whole data set: some 25,000 sequences, median “ln(normalized median fluorescence intensity)” near 10, cut for the highest 2% near 12. The sample as a whole holds a higher share of the highest values than the screen did.

In this assay the test system is PfAP2-G AP2 domain (GST-tagged). Put plainly: gcPBM binding intensity (ln(normalized median fluorescence intensity)); higher = stronger DNA binding. The essentials: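 In this array assay, P. falciparum DNA-binding domains with a GST tag, expressed in E. coli, were applied for 1 h to primer-extended double-stranded 36-bp intergenic genomic probes and negative controls on an Agilent 4 × 180k array. Bound protein was visualised with Alexa488 anti-GST antibody at 488 nm. Binding intensity is the highest Masliner-normalised natural-log median intensity across replicate spots of either probe orientation.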
Regarding “TATTGTATTTAATAAACACACAATATTAAAAATATA [CACACA_site4725]”, the “gcPBM binding intensity (ln)” value came out at 9.91 ± 0.16.

Turning to “TTTATATGTATTAAGTGTACACATATAATGTATTTT [XGTACX_site16]”, the “gcPBM binding intensity (ln)” value is 11.5 ± 0.83.

With “TGAGTTCAACAAAGACGTACAAAACCAAAAATATAA [XGTACX_site8931]”, the “gcPBM binding intensity (ln)” value was 11.6 ± 0.93.

On to “TTTTTAATCCTTTGCGCATGTAAAATTATATATTTT [TGCATGCA_site306]”, for which the “gcPBM binding intensity (ln)” value came to 10.1 ± 0.11.

On to “TAAAAATGTGGACACACACACATATTTATATTTAAT [CACACA_site6827]”, for which the “gcPBM binding intensity (ln)” value was found to be 11.4 ± 0.72.

For “TTTCAAAGGAAATGGTGTACACAATTTTTCCTTTTT [XGTACX_site2340]”, the “gcPBM binding intensity (ln)” value stood at 11.7 ± 0.88.

For “AATTATATATTATCATGTACAAATATAGTAATACAA [XGTACX_site6845]”, the “gcPBM binding intensity (ln)” value was determined as 10.7 ± 0.4.

In the case of “TCCTTAAAATATGGTTGTACGTACATCCTAGGTGTT [XGTACX_site7068]”, the “gcPBM binding intensity (ln)” value was found to be 11.7 ± 0.97.

Regarding “GATGATAAAATATGTACACACAGTTTATACATTTTG [CACACA_site4055]”, the “gcPBM binding intensity (ln)” value is 11.3 ± 0.76.

Take “TACACAAAACATAAAAGTACATAATAATAAAGTTAA [XGTACX_site8872]”: the “gcPBM binding intensity (ln)” value came out at 11.3 ± 0.6.

As to “TACATAAACATTTATACACACATTATGTATACATAT [CACACA_site405]”, the “gcPBM binding intensity (ln)” value came out at 10.04 ± 0.035.

Consider “AATTGAAAAAGAAATTGTACATTTTATTTTTATTAT [XGTACX_site1973]”, for which the “gcPBM binding intensity (ln)” value came to 10.9 ± 0.42.

“TATTTTTTTAATAACTGTACTTTTTTGTCAAATGGA [XGTACX_site4179]”: the “gcPBM binding intensity (ln)” value turned out to be 11.7 ± 1.2.

Turning to “AATTATATAAGCCACGCATGTGTGCATAAAAATACA [TGCATGCA_site114]”, the “gcPBM binding intensity (ln)” value was found to be 10.2 ± 0.14.

As to “AATGAAGACTTTTTTACACACTTCATATCTTATAGA [CACACA_site7046]”, the “gcPBM binding intensity (ln)” value amounted to 9.99 ± 0.028.

Turning to “TGATCTTTACACATATTATATATATATAAAAAAAAA [XGTACX_negctrl_site360]”, the “gcPBM binding intensity (ln)” value was found to be 9.99 ± 0.26.

Take “CAATTTATAAAGAAAACACACATATACATAAATACA [CACACA_site4829]”: the “gcPBM binding intensity (ln)” value came out at 10.2 ± 0.16.

Take “TATTTTTACCCATAAAGTACACATAAATATAAAATA [XGTACX_site177]”: the “gcPBM binding intensity (ln)” value was determined as 11.5 ± 1.

Take “TTTCAAACAAAAAGACGTACACTGAAGTTATCCGTC [XGTACX_site8824]”: the “gcPBM binding intensity (ln)” value stood at 11.8 ± 1.

“TATATATATATAACAACACACACAGATCATAAAACT [CACACA_site8670]”: the “gcPBM binding intensity (ln)” value was 10.3 ± 0.27.

“TTGCATTAATTTATGTGTACATATAAATTTTTATTT [XGTACX_site3060]”: the “gcPBM binding intensity (ln)” value is 11.6 ± 0.88.

On to “AAAAAATACCAAAGGGGTACTTACACATAATACTTA [XGTACX_site2111]”, for which the “gcPBM binding intensity (ln)” value is 11.4 ± 1.1.

In the case of “GAAAATACGTTTAATCGTACATATATATAATATATA [XGTACX_site4243]”, the “gcPBM binding intensity (ln)” value came out at 11.1 ± 0.88.

Take “TCTTTGTACTTTCACATGTACACCCAAATGGAAATT [CACACA_negctrl_site1442]”: the “gcPBM binding intensity (ln)” value is 11.8 ± 0.87.

As for “TATGGAATAATACGCGTACACACATATATATATTAA [CACACA_site132]”, the “gcPBM binding intensity (ln)” value is 11.6 ± 0.93.

Consider “AGAAATTAATCGAAGTGTACATATAAACATACATAT [XGTACX_site5518]”, for which the “gcPBM binding intensity (ln)” value amounted to 11.3 ± 0.69.

Take “CATATTCCCCCCCACACACACACACCCATACATACC [CACACA_site2303]”: the “gcPBM binding intensity (ln)” value is 11.7 ± 0.71.

Consider “AATTTCCTTTTTTAAAGTACACAAAAGTTCACTTTG [XGTACX_site4460]”, for which the “gcPBM binding intensity (ln)” value came to 11.6 ± 0.98.

For the sequence “ATTTGGCATAAACACACACACACACCCACCCACATA [CACACA_site8096]”, the “gcPBM binding intensity (ln)” value stood at 10.6 ± 0.38.

As for “TATATTTTATATTAGTGTACAAATTTCATTTTTCAT [XGTACX_site2204]”, the “gcPBM binding intensity (ln)” value stood at 11 ± 0.5.

On to “ATTAAATCATATGAATGTACGGATATATATATTTCC [XGTACX_site8650]”, for which the “gcPBM binding intensity (ln)” value is 10.7 ± 0.48.

As for “TTATTATGCTGAGTACGTACTTATATAAGAATAGCA [XGTACX_site2955]”, the “gcPBM binding intensity (ln)” value worked out at 11.8 ± 1.

For the sequence “AAAAAAAAAAAAAAAAGTACACAAATTTTAAAAATT [XGTACX_site3006]”, the “gcPBM binding intensity (ln)” value stood at 11.6 ± 0.88.

With “AGTTATTTTAAATGTAGTACACAAAAGAAATATTAA [XGTACX_site4092]”, the “gcPBM binding intensity (ln)” value was found to be 11.6 ± 0.94.

Take “ATTTTTTTTTTTTTTTTGGGGGGGTATACTTTTAAA [CACACA_negctrl_site1020]”: the “gcPBM binding intensity (ln)” value amounted to 11.9 ± 0.77.

On to “AGGCGTGAAATATACGTACACACATTATTTATATTT [CACACA_site2558]”, for which the “gcPBM binding intensity (ln)” value worked out at 11.6 ± 1.

Turning to “GAAAAAAAAAAAAGGGGTACATTTATTTTATCAATA [XGTACX_site8331]”, the “gcPBM binding intensity (ln)” value was determined as 11.5 ± 1.

In the case of “AGGAAAAAAAAAATGACACACATATTTGAATTAAAA [CACACA_site1352]”, the “gcPBM binding intensity (ln)” value amounted to 9.965 ± 0.007.

On to “TAATGCATTTTCGCATGTACATATTTCTCTTTATAT [XGTACX_site8915]”, for which the “gcPBM binding intensity (ln)” value was 11.1 ± 0.71.

As to “AGTTATATGTACTACACACGTACACAAAATAAGATA [CACACA_site3719]”, the “gcPBM binding intensity (ln)” value turned out to be 11.6 ± 0.75.

As for “TTCTATATATATATAGACAAACGATAAAATAAAAAA [GTGCAC_negctrl_site142]”, the “gcPBM binding intensity (ln)” value is 10.1 ± 0.23.

As for “TAAAAATGATCAAAGGGTACAGTATTAATTAAAAAA [XGTACX_site1079]”, the “gcPBM binding intensity (ln)” value worked out at 11.3 ± 0.93.

Regarding “TTTGTGTATATATAATGTACATTATATTTTTATTAT [XGTACX_site6506]”, the “gcPBM binding intensity (ln)” value came to 10.9 ± 0.53.

Regarding “ACCTAAAATAACTACACACACATAAAAAAAAAAAAA [CACACA_site2529]”, the “gcPBM binding intensity (ln)” value was determined as 10.1 ± 0.47.

Turning to “TATATATTCCTCCATAGTACAATAATAAAGATAAAA [XGTACX_site5785]”, the “gcPBM binding intensity (ln)” value was 10.6 ± 0.35.

With “AAAAAATTAATATTGACACACATTTTTAAGAATAAT [CACACA_site239]”, the “gcPBM binding intensity (ln)” value was 10.1 ± 0.16.

As for “GAATTTCGATATATGTGTACGCATTTGTATTATAGG [XGTACX_site6332]”, the “gcPBM binding intensity (ln)” value came out at 11.7 ± 1.1.

On to “TAAAAATTAAAGTGTACACATATATATATATATATA [CACACA_site4781]”, for which the “gcPBM binding intensity (ln)” value was found to be 11.6 ± 0.97.

On to “TTTCGATTATGTTTTTGTACGCAATATATTAATTCT [XGTACX_site3634]”, for which the “gcPBM binding intensity (ln)” value came out at 11.5 ± 1.

For the sequence “AAAAAAAAAAAAAAAAGTACATATGCTCAAGAGATG [XGTACX_site3783]”, the “gcPBM binding intensity (ln)” value was 11.5 ± 0.82.

For the sequence “TATAATAATACGTATTGTACTATTAGGTTAATTCGT [XGTACX_site264]”, the “gcPBM binding intensity (ln)” value turned out to be 11.1 ± 0.66.

For “ATATATTTATTTTGTGCACACAACGCAAACCTTTTA [CACACA_site3508]”, the “gcPBM binding intensity (ln)” value was 10.5 ± 0.27.

“GTAATATTATATAGTTGTACTTTTTTTTTATTATAT [XGTACX_site483]”: the “gcPBM binding intensity (ln)” value worked out at 11.5 ± 1.

With “ATGTATATATATATATGTACATATTTTTTATATGTA [XGTACX_site441]”, the “gcPBM binding intensity (ln)” value came to 11.2 ± 0.81.

As to “AATAATTGTTAAAGGTGTACAATACGTATGTAAGAA [XGTACX_site1328]”, the “gcPBM binding intensity (ln)” value amounted to 11.5 ± 0.95.

As to “TATATGTGGGTTTTTTTTATGTGTTTTTCTTTTTTT [CACACA_negctrl_site936]”, the “gcPBM binding intensity (ln)” value turned out to be 10.2 ± 0.18.
